# The entries come from a sample that favours hits as a whole.
# Glioma ERSR ind = qHTS for Inducers of the Endoplasmic Reticulum Stress Response (ERSR) in Human Glioma: qHTS; U87-MG GRP78 promoter luciferase reporter, 16 h; Potency, µM, inactives show at the top dose activation, actives largely listed as activators; actives 0.02% (n = 420,000); AID 602332, 2012; note: series mostly up to about 76 µM; % of control where 0% means no effect; nearly all actives have a fitted effect of over 35% in size
#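 Stably transfected U87-MG glioma cells carrying a GRP78-based luciferase sensor; 16 h compound incubation. Luminescence end-point read 10 min after Bright-Glo addition at room temperature.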
# Sfp PPTase inh = qHTS Assay for Inhibitors of Bacillus subtilis Sfp phosphopantetheinyl transferase (PPTase) | 4'-phosphopantetheinyl transferase ffp (Bacillus subtilis), Q9F4F7 | Biochemical Sfp PPTase activity, qHTS | Potency, µM, for inactives: largest response in the series, negative = inhibition, hits mostly inhibitors | actives 3.5% (n = 310,000);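 note: the enzyme is Sfp with the accession as filed and its product quenches rhodamine fluorescence; 0% = enzyme reaction without inhibitor and -100% = no enzyme wells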
#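 Sfp 15 nM + cpd, 15 min RT; start w/ rhodamine-CoA 5 uM, BHQ-2-YbbR 12.5 uM (final); 50 mM Hepes pH 7.6, 10 mM MgCl2, 0.01% NP-40, 0.01% BSA; read 525/598 nm at 0 and 30 min.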
# ALOX12 inh = Primary qHTS assay for inhibitors of human arachidonate 12S-lipoxygenase (ALOX12): Round 2 | AID 1671190, 2021 | Potency, µM (titrated, usually from 108 µM), without a hit: at the highest dose activity change, negative = inhibition, most hits filed as inhibitors | purified 12hLO, xylenol orange hydroperoxide absorbance | actives 1.1% (n = 580,000) | Polyunsaturated fatty acid lipoxygenase ALOX12 (Homo sapiens), P18054; note: % is set by controls: 0 for no effect and ±100 for the full control effect
# Target sequence (P18054 whole entry, looked up): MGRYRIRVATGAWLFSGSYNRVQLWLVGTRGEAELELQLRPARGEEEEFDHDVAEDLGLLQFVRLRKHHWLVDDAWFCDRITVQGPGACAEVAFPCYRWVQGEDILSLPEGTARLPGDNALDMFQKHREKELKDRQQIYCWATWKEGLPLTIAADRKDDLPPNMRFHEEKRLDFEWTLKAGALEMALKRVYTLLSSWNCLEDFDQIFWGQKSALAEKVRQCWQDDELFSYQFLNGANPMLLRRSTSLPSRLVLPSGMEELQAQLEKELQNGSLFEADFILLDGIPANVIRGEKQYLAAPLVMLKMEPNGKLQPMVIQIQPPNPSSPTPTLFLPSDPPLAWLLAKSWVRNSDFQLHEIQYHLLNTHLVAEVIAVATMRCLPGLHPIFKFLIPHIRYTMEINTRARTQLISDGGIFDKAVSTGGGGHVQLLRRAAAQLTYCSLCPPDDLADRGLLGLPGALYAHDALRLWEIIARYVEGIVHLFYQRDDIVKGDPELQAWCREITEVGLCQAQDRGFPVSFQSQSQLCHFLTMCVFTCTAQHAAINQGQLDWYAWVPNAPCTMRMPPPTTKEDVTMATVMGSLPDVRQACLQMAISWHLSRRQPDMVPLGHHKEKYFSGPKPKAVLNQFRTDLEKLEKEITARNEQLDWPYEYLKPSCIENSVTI
#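 Purified human 12hLO at 150 nM in 25 mM Hepes, 0.01% Triton X-100, pH 7.0, preincubated 15 min at room temperature with compound. Reaction started with 40 uM arachidonic acid, 30 min at room temperature. Hydroperoxide measured by Fe-xylenol orange, 573/405 nm absorbance ratio.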
# VDR inhibitor = Inhibitors of the vitamin D receptor (VDR): qHTS; Vitamin D3 receptor (Homo sapiens), P11473; VDR-SRC2-3 peptide fluorescence polarization, 2 h; Potency, µM, without a hit: max response, negative = inhibition, usual class: inhibitors; actives 0.93% (n = 400,000); AID 504847, 2011; note: % is set by controls: 0 for no effect and ±100 for the full control effect
#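 Two reagent solutions held at 4 deg C in the dark were dispensed, compounds pinned at 23 nl, and the mixture incubated 2 h at room temperature. Read-out: fluorescence polarization of VDR–SRC2-3 peptide binding.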
# G9a block = qHTS Assay for Inhibitors of Histone Lysine Methyltransferase G9a; Histone-lysine N-methyltransferase EHMT2 (Homo sapiens), Q96KQ7; G9a H3K9 monomethylation, AlphaScreen, 2 h; Potency, µM (series often up to 102 µM), inactives show at the top dose activity, negative = inhibition, usual class: inhibitors; actives 8.8% (n = 350,000); note: % is set by controls: 0 for no effect and ±100 for the full control effect; nearly all actives have a fitted effect of over 75% in size
#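 Readings reflect AlphaScreen signal from monomethyl-H3K9 antibody detection. HMT at 20 nM; substrate b-H3K9 500 nM; cofactor SAM 20 uM; 2 h RT reaction; compounds tested as titrations in qHTS with 15 min preincubation.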
# An asterisk follows results filed as active; u = inconclusive; x = no result given; [ ] = dose if it differs, or a comment. Calls come from the whole dose curve; as a rule, active = well fitted curve in the direction sought with a large enough effect; inconclusive = small, poorly fitted or top-dose-only effect, or another doubt; inactive = no such curve, though single readings can be large; an effect the other way counts as inactive or inconclusive. Potency is the fitted concentration of half-maximal effect.
SMILES,Glioma ERSR ind,Sfp PPTase inh,ALOX12 inh,VDR inhibitor,G9a block
CCC1CCCCN1Cc1ccc(OC)c(C)c1C (configuration not stated),4.4%,-3.0%,u,26.6%,25.1µM*
COCC1CN(C)CC12CCN(Cc1ccc(OC)c(Cn3ccnc3)c1)CC2 (configuration not stated),x,x,118.1%,x,x
Cc1ccc(CCN=c2c([N+](=O)[O-])nn(-c3ccccc3)n2O)cc1,0.2%,4.3%,0.8%,-10.3%,31.6µM*
CCOC(=O)c1cnc(Nc2ccc(F)cc2)c2ccccc12,x,x,-16.7%,x,x
Cc1nc(C(N)=O)c(N)n1CCc1ccccc1,-0.5%,-20.6%,20.7%,44.7µM*,u
COc1ccc(C)cc1NC(=O)C(NCC(O)c1ccccc1)c1ccccc1 (configuration not stated),-6.2%,u,-23.5%,-10.1%,2.82µM*
CCOc1c(Br)cc(/C=C/C(=O)c2cccc(OC)c2)cc1OC,x,x,-10.6%,x,x
COc1ccc(NC(=S)Nc2ccc(S(N)(=O)=O)cc2)c(OC)c1,-2.6%,-13.7%,u,-6.0%,56.2µM*
CCOc1ccccc1OCc1nn2c(COc3ccccc3)nnc2s1,-1.2%,17.8µM*,u,31.6µM*,u
COC(=O)COc1cccc(N)c1,x,x,12.6µM*,x,x
COc1cc(N2Cc3ccccc3C2)ccc1C=O,3.9%,-3.5%,-23.9%,2.3%,31.6µM*
CCOc1ccc(NC(=O)c2c(Nc3ccccc3C)sc(C(=O)c3ccc(Cl)cc3)c2N)cc1,-0.5%,x,-15.4%,6.9%,8.91µM*
CCN1CCN(CCCCSc2ccccc2)CC1,x,u,x,x,8.91µM*
CCCCCCCCCCCC(=O)NC(Cc1ccc(OC)c([N+](=O)[O-])c1)C(=O)O (configuration not stated),-3.7%,14.0%,u,-19.6%,28.2µM*
CCC1c2ccsc2CCN1C(=O)C1CCN(S(=O)(=O)c2ccc(C(C)=O)cc2)CC1 (configuration not stated),x,x,-1.4%,x,x
C[C@@H]1CN(C(=O)c2cc(N3CCOCC3)cc3c2OCCN3C)C[C@H](C)O1,x,x,7.4%[176 µM],x,x
CCOc1ccccc1Nc1sc(C(=O)c2ccccc2)c(N)c1C(=O)Nc1ccccc1,-1.2%,x,-1.0%,3.4%,11.2µM*
COC(=O)C1(NC(=O)c2ccc3c(c2)OCCCO3)CCCCC1,x,x,4.1%,x,x
O=S(=O)(c1ccccc1)c1nc(Nc2ccccc2N2CCOCC2)sc1Cl,-1.2%,-4.6%,u,0.2%,25.1µM*
COc1cc(/C=C2\SC(=O)N(Cc3ccc(Cl)cc3)C2=O)cc([N+](=O)[O-])c1O,-2.9%,-19.2%,-102.3%,-3.3%,-116.3%[59 µM]
COc1cc(-c2nn3c(COc4ccccc4)nnc3s2)cc(OC)c1OC,-4.3%,56.2µM*,-5.6%,u,5.01µM*
O=C(NNC(=S)Nc1ccc(Br)cc1)c1ccccc1,3.5%,9.6%,458.9%,1.0%,-24.9%
Cc1cccc(N=C2NC(=O)S/C2=C\c2ccco2)c1,-0.5%,56.2µM*,u,-6.2%,22.4µM*
COC(=O)C1=C(C)NC(C)=C(C(=O)OC)C1c1cc2ccc(C)cc2[nH]c1=O,-7.4%,u,-0.5%,12.1%,u
Cc1noc(C)c1COC(=O)C1CCN(S(=O)(=O)c2c(Cl)cccc2Cl)CC1,-2.5%,x,-13.7%,-9.8%,12.8%[0.501 µM]
SMILES,Glioma ERSR ind,Sfp PPTase inh,ALOX12 inh,VDR inhibitor,G9a block
COc1ccccc1CNC(=O)C1=C(c2ccccc2)c2cc(Cl)ccc2S(=O)(=O)N1C,x,x,-21.0%,x,x
COc1ccc(S(=O)(=O)Nc2ccc(NC(C)=O)cc2)cc1NC(C)=O,x,x,1.2%,x,x
COC(=O)c1ccc(-c2ccc(/C=N/NC(=O)Cc3nnc(N)s3)o2)cc1,4.7%,56.2µM*,-0.5%,-7.0%,u
COc1ccc(NC2CCCN(C(=O)COc3ccc(Cl)cc3C)C2)cc1OC (configuration not stated),-2.6%,6.0%,438.5%,-22.6%,50.1µM*
CCCCCC(=O)CC,x,x,5.1%[176 µM],x,x
COc1cc(Cl)c(C)cc1N1C(=O)CN(Cc2ccccc2)C1=S,-1.7%,u,u,-25.5%,35.5µM*
CN=C(c1ccc(C)cc1)n1c(=S)nc(-c2ccc(C)cc2)n(C)c1=S,3.2%,-105.7%,-12.4%,5.7%,39.8µM*
CC1C/C(=N/NC(=O)c2ccccc2)CC(C)(C)C1 (configuration not stated),x,x,8.6%,x,x
COC(=O)CC1Oc2ccccc2N(Cc2ccc(C)cc2)C1=O (configuration not stated),-6.4%,u,22.9%,2.4%,-8.3%[59 µM]
COc1ccc(CNC(=O)[C@@H]2CCC[C@@H](NCc3ccc(C(F)(F)F)cc3)CN(C)C(=O)C2)cc1,x,x,9.7%,x,x
CCOc1cc(/C=C(\C#N)C(=O)Nc2ccccn2)ccc1O,9.6%,6.4%,u,-14.1%,44.7µM*
CC(=O)Nc1ccc2nc(CN3CCN(Cc4ccc(F)cc4)C(CCO)C3)ccc2c1 (configuration not stated),-2.2%,79.4µM*,u,-5.5%,x
Brc1ccc(C2=CC(c3cccs3)n3ncnc3N2)cc1 (configuration not stated),-2.1%,79.4µM*,39.8µM*,-21.9%,11.1%[0.501 µM]
O=c1oc2ccccc2c(N2CCCC2)c1NS(=O)(=O)c1ccc(Cl)s1,x,x,-16.2%,x,x
O=C(CCS(=O)(=O)Cc1ccccc1)Nc1cc(F)cc(F)c1,x,x,14.2%,x,x
COc1ccc(OC)c(/C=N/c2oc(-c3ccco3)c(-c3ccco3)c2C#N)c1,-3.1%,25.1µM*,u,-5.3%,31.6µM*
COc1ccc(-c2ccc(C(=S)N3CCN(C(C)=O)CC3)o2)cc1,-1.8%,12.6µM*,14.1µM*,79.4µM*,6.31µM*
COc1ccc(-n2c(COc3cccc(C)c3)nnc2SCC(=O)O)cc1,-4.6%,16.9%,0.0%,1.8%,-4.2%
N/C(=N\OS(=O)(=O)c1ccc(Br)cc1)c1ccncc1,-5.8%,17.3%,u,-14.4%,39.8µM*
CC(=O)C1=C(O)C(=O)N(CCC(=O)O)C1c1ccccc1[N+](=O)[O-] (configuration not stated),-5.2%,11.2µM*,u,5.7%,-23.9%[59 µM]
CCOCCCNC(=O)CNC(=S)N(Cc1ccc(C)cc1)Cc1ccco1,-2.1%,39.8µM*,20.1%,-9.9%,10µM*
Cc1ccc2cc(C3CC(c4ccco4)=NN3C(=O)CCC(=O)O)c(Cl)nc2c1 (configuration not stated),-0.6%,-0.2%,-10.2%,31.6µM*,u
CN1C2C=C3C(C#N)=C(N)C(C#N)(C#N)[C@@H](c4cccs4)C3C1CC2 (some centres not stated),5.2%,-2.8%,0.0%,0.5%,-23.6%[12.7 µM]
Cn1c(=O)c2c(nc(Cl)n2Cc2ccc(Cl)cc2)n(C)c1=O,x,x,-26.6%,x,x

# Assay outcomes: PubChem BioAssay, National Center for Advancing Translational Sciences (NCATS)
